An excerpt weighted towards active compounds, which were near 2.5% of everything screened.
Cruzain inh noDet – inhibitors of Trypanosoma cruzi cruzain without detergent; 2.3% of 200,000 active; Potency, µM, hits mostly inhibitors; purified cruzain, Z-FR-AMC fluorescence, no detergent; note: nearly all actives have a fitted effect of over 40% in size
Target sequence (P25779 123-467 limits assumed): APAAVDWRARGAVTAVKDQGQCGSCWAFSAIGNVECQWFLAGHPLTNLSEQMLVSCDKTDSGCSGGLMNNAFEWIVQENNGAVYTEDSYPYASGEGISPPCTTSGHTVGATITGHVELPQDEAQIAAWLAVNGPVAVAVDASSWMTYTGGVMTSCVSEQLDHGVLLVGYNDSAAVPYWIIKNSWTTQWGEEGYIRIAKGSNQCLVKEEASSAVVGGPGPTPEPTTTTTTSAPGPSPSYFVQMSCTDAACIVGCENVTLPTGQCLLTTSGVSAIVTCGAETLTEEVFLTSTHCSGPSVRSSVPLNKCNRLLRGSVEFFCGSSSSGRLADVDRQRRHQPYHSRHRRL
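Purified cruzain at 1.5 nM, pre-incubated 15 min with compound at room temperature in 100 mM sodium acetate pH 5.5, 5 mM DTT, 0.00005% Triton X-100. Reaction started with 2 uM Z-FR-AMC; AMC fluorescence increase over 60 s gives rate.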
Cruzain Triton – cruzain (T. cruzi) inhibition with detergent | P25779 | purified cruzain, Z-FR-AMC fluorescence, 0.01% Triton | Potency, µM, hits mostly inhibitors | 0.43% of 200,000 active | AID 1478; note: nearly all actives have a fitted effect of over 40% in size
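Enzyme 1.5 nM, Z-FR-AMC 2 uM, NaOAc 100 mM pH 5.5, DTT 5 mM, Triton X-100 0.01%; 15 min RT compound preincubation; kinetic ex360/em450, 60 s delta.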
Hits are given with their value; n = inactive; u = inconclusive; ! = a repeat was not active. Calls come from the whole dose curve; as a rule, active = well fitted curve in the direction sought with a large enough effect; inconclusive = small, poorly fitted or top-dose-only effect, or another doubt; inactive = no such curve, though single readings can be large; an effect the other way counts as inactive or inconclusive.

SMILES	Cruzain inh noDet	Cruzain Triton
CCCc1nnc(NC(=O)c2cc3ccccc3oc2=O)s1	n	n
COc1cc(NC(=O)COC(=O)CC(C)(C)C)c(C)cc1[N+](=O)[O-]	n	n
CCCCOc1ccc(/C=C/C(=O)Nc2ccc([N+](=O)[O-])cc2C)cc1	25.1µM	n
O=S(=O)(c1ccc(F)cc1)c1nc(-c2ccco2)oc1Nc1ccc(F)cc1	u	n
COC(=O)N[C@H](c1ccccc1)[C@@]1(C)C[C@@H]1[C@@H](C)C(=O)Nc1ccc2ccccc2c1	n	n
O=C(NCc1ccco1)c1nc2ccccc2s1	n	n
CCOC(=O)CNC(=O)O[C@H]1C(=O)c2cc(OC)ccc2O[C@@H]1c1ccc(OC)c(Br)c1	12.6µM	n
O=C(O)[C@@H]1CS[C@@]2(CCCN(Cc3ccccc3)C2)N1	n	n
Cc1ccc(CNc2oc(-c3ccco3)nc2S(=O)(=O)c2ccccc2)cc1	31.6µM	u
COc1ccc(NC(=O)c2sc3cc(C(F)(F)F)cnc3c2-c2cccs2)cc1	n	n
CC(C)CCNC(=O)CN1C(=O)CCn2nc(-c3cn(C)c4ccccc34)cc21	u	n
CN(C)c1ccc(NC(=O)CN2CCN(CC(=O)Nc3ccc(Br)cc3)CC2)cc1	n	n
CCOC(=O)c1sc(NC(=O)CSc2nnnn2-c2ccccc2)c(C(=O)OCC)c1C	n	n
COc1ccc(NC(=O)CC2C(=O)N(c3ccccc3)C(=O)N2CCc2sccc2C)cc1 (stereo unspecified)	n	n
Cc1nc(N/N=C/c2ccccc2)nc(N(C)c2ccccc2)c1[N+](=O)[O-]	16µM	n
Cc1nn(-c2ccccc2)c2c1N(CCCC(=O)NC(C)c1ccccc1)C(=O)CS2 (stereo unspecified)	u	n
Cc1ccc(NC(=O)c2sc3ccccc3c2Cl)cc1	n	n
CC(C)(C)OC(=O)N1CCC(c2c(C(=O)NCCCN3CCc4ccccc4C3)cnn2-c2ccccc2)CC1	n	n
CCCC(=O)NC(NC(=S)Nc1ccc(N=Nc2ccccc2)cc1)C(Cl)(Cl)Cl (stereo unspecified)	n	n
Cc1cccc(N2CCN(C(=O)c3cc4ccc5cccnc5c4[nH]3)CC2C)c1 (stereo unspecified)	13µM	n
Nc1ccccc1[N+](=O)[O-]	n	n
O=S(=O)(c1ccccc1)c1nc(-c2ccco2)oc1NCCN1CCOCC1	n	n
Cc1ccc(NC(=O)CN2C(=O)COc3ccc(S(=O)(=O)N4CCCCCC4)cc32)c(C)c1	n	n
O=C(CSc1oc(-c2ccco2)nc1S(=O)(=O)c1ccc(Cl)cc1)c1ccc(Cl)cc1	25µM	n
COc1cc(C(=O)ON=C2C=C(C)C(=O)C(C)=C2)cc(OC)c1OC	u	3.5µM
SMILES	Cruzain inh noDet	Cruzain Triton
CCc1cccc(-n2c(=O)c3cccnc3n2CC(=O)NCc2ccccc2Cl)c1	n	n
CC(C)[C@@H](Br)C(=O)NCC(=O)O	n	n
Cn1c(C(=O)N2CCN(c3nc4ccccc4s3)CC2)cc2sccc21	n	n
Cc1ccc(NC(=O)Cn2cnc3sc(C(=O)NCCN(C)C)c(C)c3c2=O)cc1Cl	n	n
Oc1ccc([C@H](O)C2CCCCN2)cc1O (stereo partly specified)	n	n
CCc1cc2c(nc1CC)CCN(CC/C(C)=N/O[C@@H](C)c1cc(-c3c(C)cc(C)cc3C)no1)C2	n	n
O=C(Nc1nc2ccccc2s1)c1cc(-c2ccccc2)nn1-c1ccccc1	10µM	n
Cc1ccc(NC(=O)CC2SC(=NCC3CCCO3)NC2=O)cc1Cl (stereo unspecified)	n	n
O=S(=O)(O)/C(=C\c1ccccc1)c1ccccc1 (tested in a mixture with another compound)	n	n
O=S(=O)(c1ccc(Cl)cc1)n1ccc(-c2cccc(OCc3c(F)cccc3Cl)c2)n1	20µM	n
COc1cccc(/C=C/C(=O)OCC(=O)Nc2ccccc2Sc2ccccc2)c1	n	n
O=C(O)c1ccccc1NCn1c(=S)sc2ccccc21	n	n
COc1ccc(/C=C/C=C2\N=C(SC)SC2=O)cc1	n	n
O=C(CSc1oc(-c2ccc(F)cc2)nc1S(=O)(=O)c1ccc(Cl)cc1)c1ccccc1	32µM	n
COc1ccccc1-c1cc(-c2ccccc2)nc(SC(C(N)=O)c2ccccc2)c1C#N (stereo unspecified)	7.9µM	n
CCOC(=O)c1sc2cccc(F)c2c1S(=O)(=O)N1CCN(c2cccc(Cl)c2)CC1	u	n
O=C(CCc1ccccc1)NC(NC(=S)Nc1cccc(Cl)c1)C(Cl)(Cl)Cl (stereo unspecified)	7.94µM	n
COc1ccc(NC(=O)C2(c3ccc(NC(=O)c4ccc(C)cc4)cc3)CCCC2)cc1	6.3µM	n
Cc1ccc(/C=C/C(=O)OCC(=O)Nc2ccccc2Sc2ccccc2)cc1	12.6µM	n
Cc1nc2c(-c3ccc(F)cc3)c(C)nn2c(C)c1CCC(=O)NCc1cccc(Cl)c1	n	n
Cc1ccc(C)c(N2CCN(C(=O)c3cc4ccc5cccnc5c4[nH]3)CC2)c1	n	n
S=C(NCCC(c1ccccc1)c1ccccc1)Nc1cccc(Cl)c1	15.8µM	n
COc1ccc(C(CNC(=O)c2cccc([N+](=O)[O-])c2)N2CCOCC2)cc1 (stereo unspecified)	n	n
CCCCCCc1cc2cc(-c3nnc(-c4ccc(C)cc4)o3)c(=O)oc2cc1O	n	n
CNC(=S)N=Nc1c(O)[nH]c2ccc(C(C)C)cc12	n	n
SMILES	Cruzain inh noDet	Cruzain Triton
CC(=O)N[C@H](c1ccccc1)[C@@]1(C)C[C@@H]1[C@@H](C)C(=O)Nc1ccc2ccccc2c1	n	n
CCCCOc1ccc(-c2nnn(CC(=O)c3c[nH]c4ccccc34)n2)cc1	7.94µM	n
Cc1cc(C)cc(-n2ccn(CC(=O)Nc3ccccc3C(F)(F)F)c(=O)c2=O)c1	n	n
Cc1c(C(=O)N(Cc2ccc(N(C)C)cc2)CC2CCCO2)oc2ccc(Br)cc12 (stereo unspecified)	n	n
C[C@@H](C(=O)Nc1ccc2ccccc2c1)[C@@H]1C[C@@]1(C)[C@@H](NS(=O)(=O)c1ccc2ccccc2c1)c1ccccc1	7.9µM	n
Cc1ccc2sc(NNC(=O)c3cc(-c4cccs4)nc4ccccc34)nc2c1C	10µM	n
Oc1cc(O)c2c(c1)O[C@H](c1ccc(O)c(O)c1)[C@@H](O)[C@@H]2c1c(O)cc(O)c2c1O[C@@H](c1ccc(O)c(O)c1)[C@H](O)C2	n	n
O=C(CCc1ccccc1)NC(NC(=S)Nc1ccc(Br)cc1)C(Cl)(Cl)Cl (stereo unspecified)	10µM	n
COc1cc(C2C=C(C34CC5CC(CC(C5)C3)C4)NC(=S)N2)cc(OC)c1OC (stereo unspecified)	u	n
COC(=O)c1sc(-c2ccccc2)cc1NC(=O)Nc1ccccc1Cl	10µM	n
Cn1c(C[C@@H](O)c2nc3ccccc3n2C)nc2ccccc21	n	n
CSc1nc(C)c(C(=O)Nc2ccccc2)c(C)c1C#N	n	n
CCCCNC(=O)c1cnc2sc(N3CCCCCC3)nn2c1=O	n	n
Cc1sc2ncnc(Sc3ccccc3C(=O)Nc3ccc(Br)cc3)c2c1C	13µM	n
O=C(/C=C/c1ccccc1)NC(NC(=S)Nc1cccc(Cl)c1)C(Cl)(Cl)Cl (stereo unspecified)	u	n
CC(=O)Nc1ccc(NC(=O)C(C)OC(=O)CNC(=O)c2sc3ccccc3c2Cl)cc1 (stereo unspecified)	10µM	11µM
CCC(C)(C)C1CCc2c(sc(NC(=O)c3cccs3)c2C(N)=O)C1 (stereo unspecified)	u	n
